# TTR transcr act – TTR transcription activation, primary screen; SH-SY5Y TTR promoter Gaussia luciferase, luminescence; 100% = recombinant luciferase protein wells; activation, % at 16.7 µM; 92,000 compounds, 1.3% hits;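 active = activation above the mean of all tested compounds plus 3 SD, cut at about 9.5% in these data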;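 also: cells exposed to compounds for one day before reading; 0% = median of all test compound wells on the plate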
# TTR inh HuH7 – HuH7 TTR transcription inhibition, counter-screen | shares compounds with TTR transcr act | HuH7 TTR promoter-Gaussia luciferase reporter, luminescence | inhibition, % at 16.7 µM | 1,100 compounds, 4% hits | AID 1117279;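 active = average inhibition above the solvent-only control wells' mean plus 3 SD, cut at about 15% in these data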;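 also: 0% = cells with DMSO only and 100% = cells with inhibitor control FD; inhibitors lower well luminescence so higher value means more inhibition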
# TTR up confirm – human TTR transcription activation, confirmation | shares compounds with TTR transcr act | 1,100 tested, under 10 active | SHSY5Y TTR promoter Gaussia luciferase, luminescence; 100% = purified Lucia enzyme wells, no cells | AID 1117280 | activation, % at 16.7 µM;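 active = mean activation above a set limit taken from the earlier primary screen, cut at about 11% in these data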;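 also: 0% = DMSO-treated cells and 100% = recombinant Lucia luciferase without cells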
# * marks the source's active call; other numbers are inactive results. The entries come from a sample that favours hits as a whole.
SMILES,TTR transcr act,others
O=C(Nc1ccccc1)c1sc(Cl)nc1-c1ccccc1,0.2,
O=C(COC(=O)c1ccccc1O)Nc1ccc(S(=O)(=O)N2CCCCC2)cc1,-4.0,
CC(C)(C)NC(=O)C1(C)CCC(=O)N1C1CC1 (configuration not stated),1.9,
O=C1C2C3C=CC(C3)C2C(=O)N1c1nccs1 (configuration not stated),14.6*,TTR inh HuH7=-6.3;TTR up confirm=-0.4
COC(=O)[C@H]1C[C@@]2(CC=C(C)C)c3ccccc3N(C(=O)OC(C)(C)C)[C@H]2N1C(=O)OC(C)(C)C,-1.4,
c1ccc(NC2=NCCN2CC2CCC2)cc1,-0.7,
CCOC(=O)c1c(C)[nH]c(C)c1C(=O)COC(=O)c1ccc(Cl)c(S(N)(=O)=O)c1,-0.3,
COc1ccccc1OCc1csc(N)n1,23.9*,TTR inh HuH7=-14.3;TTR up confirm=-0.2
CCCn1nc2cc(C(=O)NCc3ccccc3OC)ccc2c1OCC,-0.5,
C[C@H]1[C@@H](OC(=O)NCCc2ccccc2)CC[C@@]23CCCN2C(=O)CCC[C@@H]13,3.1,
Cc1ccc[n+](CC(=O)c2ccc(NC(=O)c3ccccc3)cc2)c1,1.4,
CCOC(=O)c1cccc(-c2cc(C(=O)OC)c3n(c2=O)CCC3)c1,-0.9,
CCN(CC(=O)Nc1ccc(OC)cc1)C(=O)c1ccc(N2C(=O)CCC2=O)cc1,-0.5,
COc1ccc(O)c(C(=O)c2cnn(C(=O)c3cccc(S(=O)(=O)N4CCOCC4)c3)c2)c1,3.8,
CC(C(=O)Nc1ccc(S(=O)(=O)N2CCCC2)cc1)N(C)CC(=O)Nc1cccc(F)c1 (configuration not stated),0.4,
COc1cc(F)c(S(=O)(=O)N2CCCN(S(=O)(=O)c3cccc(N)c3)CC2)c(F)c1,1.3,
CN(C(=O)c1cccc(NC(=O)Cc2ccc(NC(=O)C3CCN(C(=O)C4CCCC4)CC3)cc2)c1)C1CC1,-0.8,
CC(=O)c1ccc(NC(=O)Nc2sc(NS(=O)(=O)c3ccccc3)nc2C)cc1,29.8*,TTR inh HuH7=-6.1;TTR up confirm=2.1
CC(Oc1cccc2cccnc12)C(=O)N/N=C/c1ccccc1 (configuration not stated),-2.2,
CCN1C(=O)[C@H]2[C@H]3CN=C(SCc4ccc(C)cc4)N3[C@@](Cc3ccccc3)(C(=O)OC)[C@H]2C1=O,23.7*,TTR inh HuH7=-2.0;TTR up confirm=3.3
CSc1ncnc2c1ncn2CCCNCCc1ccccn1,0.4,
CCc1ccc(CCNC(=O)OC2CC3CC2[C@H]2CCCCN2[C@H]3Cc2ccccc2)cc1 (some centres not stated),-0.4,
COc1cc(OC)cc(C(=O)OCC(=O)N(C)c2ccccc2)c1,0.7,
CCOC(=O)C1CCN(C/C=C/c2ccccc2[N+](=O)[O-])CC1,0.9,
Cc1c(N(C)S(=O)(=O)c2cc(C(=O)N3CCCC3)ccc2Cl)c(=O)n(-c2ccccc2)n1C,13.3*,TTR inh HuH7=-9.2;TTR up confirm=0.3
SMILES,TTR transcr act,others
Cc1c(-c2ccccc2Cl)nc2ccccc2c1C(=O)O,0.0,
CC(C)Oc1ccc(-c2csc(N3CCC(C(N)=O)CC3)n2)cc1,-1.9,
CCOC(=O)C(=C1Nc2ccccc2N1)n1c(-c2cccnc2)nc2ccccc21,-1.2,
O=C(NCC1CC1)c1ccc(Nc2nc3ccc(Br)cc3[nH]2)cc1,34.1*,TTR inh HuH7=0.7;TTR up confirm=-0.7
Cc1cc(NS(=O)(=O)c2ccc(NC(=S)Nc3ccc(Cl)cc3C)cc2)no1,6.4,
COc1ccc(NC2=Nc3cccc4cccc2c34)cc1,14.9*,TTR inh HuH7=-10.0;TTR up confirm=-1.0
COC(=O)[C@]12C[C@H](CC(=O)NCCCCc3ccccc3)C(=O)N(CCc3ccc(OC)c(OC)c3)C1=C[C@H](C(C)C)O[C@@H]2C1CC1,-2.4,
Cc1ccc(NC(=O)N(Cc2cccs2)Cc2cc3cc4c(cc3[nH]c2=O)OCO4)cc1,-2.0,
CC(=NNC(=O)c1ccc(NS(=O)(=O)c2cccs2)cc1)c1ccc(OCC(N)=O)cc1,1.6,
O=C(COC(=O)c1cc(Cl)nc(Cl)c1)NC1CCCCCC1,-1.8,
O=C(/C=C/c1ccc(OC(F)F)cc1)Nc1cccc(S(=O)(=O)NC2=NCCCCC2)c1,-3.0,
CC(C)(C)N(Cc1ccccc1)C(=O)COC(=O)c1ccc(N2CCCC2=O)cc1,1.1,
COc1ccc(C2(C)NC(=O)N(CC(=O)Nc3ccc4c(c3)OCO4)C2=O)cc1OC (configuration not stated),14.9*,TTR inh HuH7=-12.3;TTR up confirm=0.8
COc1ccc(C)cc1NC(=O)CN1C(=O)COc2ccc(C)cc21,4.4,
O=S(=O)(Nc1ccc2c(c1)OCO2)c1ccccc1,-0.3,
Cc1cc2c(NC(=O)Nc3ccc(C(F)(F)F)cc3)cccc2nn1,0.0,
COc1ccccc1C(C)NCC(=O)NC(=O)NCc1ccco1 (configuration not stated),0.4,
O=C(CCC1CCN(C(=O)c2ccco2)CC1)NCc1ccc(F)cc1,-0.7,
C=Cn1cc(CNC[C@H]2O[C@@H](n3cc(C)c(=O)[nH]c3=O)C[C@@H]2O)c(C)n1,11.4*,TTR inh HuH7=-13.2;TTR up confirm=-0.5
CCOC(=O)Cn1c(=O)oc2cc(S(=O)(=O)N3CCN(c4ccccn4)CC3)ccc21,-0.7,
Cc1cccc(C(=O)OCC(=O)N2CC(=O)Nc3ccccc32)c1C,2.1,
COc1ccc(CN2C(=O)C(CC(=O)NC3CCCC3)CC(C(=O)N3CCOCC3)=C2C)cc1 (configuration not stated),1.7,
